Laboratory results from PubChem BioAssay (EPA / NIEHS).
The source made the active and inactive calls. Rule for the calls: active = hit-call score of the fitted dose curve at least 0.9, where 1 is the maximum; inactive = score below 0.9.

Assays:
Conditions in all cases: mRNA level, 48 h; actives raise or lower the signal
CYP2C9 (gene 1559) = assay: LTEA_HepaRG_CYP2C9: Life Technologies and Expression Analysis (LTEA) Assay for CYP2C9 using HepaRG (AID 2283484)
Procedure, shortened: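 Differentiated human HepaRG cells in serum-free induction medium were exposed 48 h to chemicals in 8-point half-log series from 100 uM (0.5% DMSO), in duplicate. CYP2C9 mRNA was measured by qRT-PCR, normalized to ACTB/GAPDH/POLR2A, with bidirectional fitting versus DMSO.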

CYP2E1 (gene 1571) = assay: LTEA_HepaRG_CYP2E1: Life Technologies and Expression Analysis (LTEA) Assay for CYP2E1 using HepaRG (AID 2283485)
Procedure, shortened: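 HepaRG cells, plated 48 h, then exposed 48 h in serum-free induction medium to eight half-log concentrations from 100 uM in 0.5% DMSO, duplicate. CYP2E1 mRNA by qRT-PCR, normalized to ACTB/GAPDH/POLR2A; bidirectional fit versus DMSO.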

CYP4A11 (gene 1579) = assay: LTEA_HepaRG_CYP4A11: Life Technologies and Expression Analysis (LTEA) Assay for CYP4A11 using HepaRG (AID 2283486)
Procedure, shortened: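 Readout is CYP4A11 transcript level by qRT-PCR, normalized to three housekeeping genes and fitted bidirectionally against 0.5% DMSO. Human HepaRG cells were treated 48 h, in duplicate, with an 8-point half-log series topping at 100 uM.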

[1] = read-out: Cytochrome P450 3A4 (Homo sapiens) (UniProt P08684); assay: LTEA_HepaRG_CYP3A4: Life Technologies and Expression Analysis (LTEA) Assay for CYP3A4 using HepaRG (AID 2283487)
Procedure, shortened: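 HepaRG, 48 h exposure, 8-pt CRC from 100 uM (half-log), 0.5% DMSO, duplicates; serum-free induction medium. Readout: CYP3A4 mRNA, qRT-PCR, ACTB/GAPDH/POLR2A normalization. Bidirectional fit vs DMSO.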

[2] = read-out: DNA damage-inducible transcript 3 (DDIT3), DDIT3 (gene 1649); assay: LTEA_HepaRG_DDIT3: Life Technologies and Expression Analysis (LTEA) Assay for DNA damage-inducible transcript 3 (DDIT3) using HepaRG (AID 2283488)
Procedure, shortened: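 HepaRG cells, 48 h after plating, exposed 48 h in serum-free induction medium to 8 half-log concentrations up to 100 uM in 0.5% DMSO, in duplicate. DDIT3 mRNA measured by TaqMan qRT-PCR, normalized to ACTB, GAPDH and POLR2A. Fitted bidirectionally against DMSO.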

[3] = read-out: Pro-epidermal growth factor (Homo sapiens) (UniProt P01133); assay: LTEA_HepaRG_EGF: Life Technologies and Expression Analysis (LTEA) Assay for Epidermal growth factor (EGF) using HepaRG (AID 2283489)
Procedure, shortened: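 EGF transcript measured by Fluidigm TaqMan qRT-PCR with three housekeeping genes for normalization, 48 h after dosing HepaRG cultures in duplicate (top 100 uM, half-log steps, 0.5% DMSO vehicle). Gain or loss relative to DMSO fitted.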

[4] = read-out: Early growth response protein 1 (EGR1) transcription factor, EGR1 (gene 1958); assay: LTEA_HepaRG_EGR1: Life Technologies and Expression Analysis (LTEA) Assay for Early growth response protein 1 (EGR1) transcription factor using HepaRG (AID 2283490)
Procedure, shortened: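 Differentiated HepaRG cells in serum-free induction medium exposed 48 hours, duplicate, to 8 half-log concentrations up to 100 uM in 0.5% DMSO. EGR1 mRNA measured by TaqMan qRT-PCR, normalized to ACTB, GAPDH, POLR2A; bidirectional fit versus DMSO.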

[5] = read-out: Ezrin (EZR), EZR (gene 7430); assay: LTEA_HepaRG_EZR: Life Technologies and Expression Analysis (LTEA) Assay for Ezrin (EZR) using HepaRG (AID 2283491)
Procedure, shortened: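 Read-out is EZR transcript level by qRT-PCR, normalized to three housekeeping genes and fitted bidirectionally against the DMSO control. Human HepaRG cells received test chemicals for 48 h at eight half-log concentrations up to 100 uM in 0.5% DMSO.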

[6] = read-out: Cytochrome P450 3A7 (Homo sapiens) (UniProt P24462); assay: LTEA_HepaRG_CYP3A7: Life Technologies and Expression Analysis (LTEA) Assay for CYP3A7 using HepaRG (AID 2283492)
Procedure, shortened: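 CYP3A7 transcript measured by qRT-PCR (ACTB, GAPDH, POLR2A normalization) after 48 h chemical exposure of HepaRG cells in duplicate. Eight half-log concentrations, maximum 100 uM, 0.5% DMSO vehicle; bidirectional curve fitting against DMSO baseline.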

CYP3A5 (gene 1577) = assay: LTEA_HepaRG_CYP3A5: Life Technologies and Expression Analysis (LTEA) Assay for CYP3A5 using HepaRG (AID 2283493)
Procedure, shortened: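 HepaRG cells, plated 48 h then in serum-free induction medium, dosed in duplicate for 48 h with eight half-log concentrations up to 100 uM in 0.5% DMSO. Gene mRNA by Fluidigm TaqMan qRT-PCR, normalized to ACTB, GAPDH, POLR2A.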

[7] = read-out: Fatty Acid-Binding Protein 1 (FABP1), FABP1 (gene 2168); assay: LTEA_HepaRG_FABP1: Life Technologies and Expression Analysis (LTEA) Assay for Fatty Acid-Binding Protein 1 (FABP1) using HepaRG (AID 2283494)
Procedure, shortened: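 Differentiated human HepaRG cells exposed 48 h in serum-free induction medium to eight half-log concentrations up to 100 uM (0.5% DMSO), duplicate. FABP1 mRNA by qRT-PCR, normalised to ACTB, GAPDH, POLR2A; bidirectional fitting against DMSO.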

[8] = read-out: Cytochrome P450 4A22 (Homo sapiens) (UniProt Q5TCH4); assay: LTEA_HepaRG_CYP4A22: Life Technologies and Expression Analysis (LTEA) Assay for Cytochrome P450 4A22 (CYP4A22) using HepaRG (AID 2283495)
Procedure, shortened: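 Gene expression measured by qRT-PCR against three housekeeping genes (ACTB, GAPDH, POLR2A), with gain or loss fitted relative to 0.5% DMSO vehicle. HepaRG cultures received 48 h chemical treatment, top concentration 100 uM, half-log steps, duplicate wells.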

[9] = read-out: Cytochrome P450 7A1 (Homo sapiens) (UniProt P22680); assay: LTEA_HepaRG_CYP7A1: Life Technologies and Expression Analysis (LTEA) Assay for Cytochrome P450 7A1 (CYP7A1) using HepaRG (AID 2283496)
Procedure, shortened: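 HepaRG cells plated 48 h, then switched to serum-free induction medium and exposed in duplicate for 48 h to 8-point half-log series from 100 uM in 0.5% DMSO. CYP7A1 mRNA by qRT-PCR (TaqMan), normalized to ACTB/GAPDH/POLR2A; bidirectional fit versus DMSO.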

[10] = read-out: Glutathione S-Transferase (GSTA2), GSTA2 (gene 2939); assay: LTEA_HepaRG_GSTA2: Life Technologies and Expression Analysis (LTEA) Assay for Glutathione S-Transferase (GSTA2) using HepaRG (AID 2283497)
Procedure, shortened: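 Differentiated human HepaRG cells were exposed in duplicate for 48 h in serum-free induction medium, 8 points from 100 uM top in half-log steps, 0.5% DMSO. GSTA2 mRNA was measured by TaqMan qRT-PCR, normalized to ACTB, GAPDH and POLR2A; bidirectional fit versus DMSO.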

[11] = read-out: Glutamate-cysteine ligase catalytic (GCLC), GCLC (gene 2729); assay: LTEA_HepaRG_GCLC: Life Technologies and Expression Analysis (LTEA) Assay for Glutamate-cysteine ligase catalytic (GCLC) using HepaRG (AID 2283498)
Procedure, shortened: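 Differentiated HepaRG cells exposed 48 h in serum-free induction medium, eight-point half-log series topping at 100 uM in 0.5% DMSO, duplicates. GCLC mRNA by qRT-PCR normalized to ACTB, GAPDH and POLR2A, fitted bidirectionally versus DMSO.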

[12] = read-out: growth arrest and DNA damage 45 (GADD45G), GADD45G (gene 10912); assay: LTEA_HepaRG_GADD45G: Life Technologies and Expression Analysis (LTEA) Assay for growth arrest and DNA damage 45 (GADD45G) using HepaRG (AID 2283499)
Procedure, shortened: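 GADD45G transcript level by qRT-PCR (housekeeping-normalized: ACTB, GAPDH, POLR2A) after 48 h chemical treatment of a single HepaRG lot in serum-free induction medium; eight-point half-log series up to 100 uM in 0.5% DMSO, duplicates, up- or down-regulation scored.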

[13] = read-out: Glutamate-cysteine ligase regulatory (GCLM), GCLM (gene 2730); assay: LTEA_HepaRG_GCLM: Life Technologies and Expression Analysis (LTEA) Assay for Glutamate-cysteine ligase regulatory (GCLM) using HepaRG (AID 2283500)
Procedure, shortened: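 Differentiated HepaRG cells exposed 48 h in serum-free induction medium to eight half-log concentrations up to 100 uM (0.5% DMSO). GCLM mRNA by TaqMan qRT-PCR, normalized to ACTB, GAPDH and POLR2A; bidirectional fit versus DMSO.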

[14] = read-out: Glutathione S-transferase M3 (GSTM3), GSTM3 (gene 2947); assay: LTEA_HepaRG_GSTM3: Life Technologies and Expression Analysis (LTEA) Assay for Glutathione S-transferase M3 (GSTM3) using HepaRG (AID 2283501)
Procedure, shortened: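 GSTM3 transcript levels came from Fluidigm TaqMan qRT-PCR normalized to three housekeeping genes, fitted in both directions against DMSO. HepaRG cultures received chemicals for 48 h in serum-free induction medium (0.5% DMSO), 8 half-log concentrations up to 100 uM, duplicate.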

[15] = read-out: Heat shock 70 kDa protein 1 (HSPA1A), gene 3303; assay: LTEA_HepaRG_HSPA1A: Life Technologies and Expression Analysis (LTEA) Assay for Heat shock 70 kDa protein 1 (HSPA1A) using HepaRG (AID 2283502)
Procedure, shortened: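 Human HepaRG cells in serum-free induction medium were exposed in duplicate for 48 h to 8 half-log concentrations, highest 100 uM, in 0.5% DMSO. HSPA1A mRNA read by TaqMan qRT-PCR, normalized to ACTB, GAPDH, POLR2A, fitted bidirectionally against DMSO.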

[16] = read-out: Hypoxia-inducible factor 1-alpha (Homo sapiens) (UniProt Q16665); assay: LTEA_HepaRG_HIF1A: Life Technologies and Expression Analysis (LTEA) Assay for Hypoxia-inducible factor 1 (HIF1A) Trancription factor using HepaRG (AID 2283503)
Procedure, shortened: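 Differentiated HepaRG cells in serum-free induction medium exposed 48 h, in duplicate, to 8-point half-log series from 100 uM in 0.5% DMSO. HIF1A mRNA measured by TaqMan qRT-PCR, normalized to ACTB/GAPDH/POLR2A, fitted bidirectionally versus DMSO.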

Measured: outcome

Sequence of Cytochrome P450 3A7 (Homo sapiens) (P24462 whole entry, looked up): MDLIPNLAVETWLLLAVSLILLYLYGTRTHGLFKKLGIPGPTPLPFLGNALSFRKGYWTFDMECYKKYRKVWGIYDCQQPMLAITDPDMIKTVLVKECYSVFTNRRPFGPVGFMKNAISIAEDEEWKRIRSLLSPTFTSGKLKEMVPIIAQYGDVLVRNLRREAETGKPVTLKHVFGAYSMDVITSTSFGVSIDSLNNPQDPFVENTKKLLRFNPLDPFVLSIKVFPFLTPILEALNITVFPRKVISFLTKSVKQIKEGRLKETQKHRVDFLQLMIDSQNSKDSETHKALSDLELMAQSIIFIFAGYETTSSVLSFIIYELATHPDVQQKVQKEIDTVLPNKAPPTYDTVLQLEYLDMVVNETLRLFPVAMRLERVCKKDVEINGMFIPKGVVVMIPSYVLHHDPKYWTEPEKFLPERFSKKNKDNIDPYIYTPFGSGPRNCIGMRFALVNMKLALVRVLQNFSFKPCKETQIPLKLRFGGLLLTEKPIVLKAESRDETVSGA
Sequence of Cytochrome P450 3A4 (Homo sapiens) (P08684 whole entry, looked up): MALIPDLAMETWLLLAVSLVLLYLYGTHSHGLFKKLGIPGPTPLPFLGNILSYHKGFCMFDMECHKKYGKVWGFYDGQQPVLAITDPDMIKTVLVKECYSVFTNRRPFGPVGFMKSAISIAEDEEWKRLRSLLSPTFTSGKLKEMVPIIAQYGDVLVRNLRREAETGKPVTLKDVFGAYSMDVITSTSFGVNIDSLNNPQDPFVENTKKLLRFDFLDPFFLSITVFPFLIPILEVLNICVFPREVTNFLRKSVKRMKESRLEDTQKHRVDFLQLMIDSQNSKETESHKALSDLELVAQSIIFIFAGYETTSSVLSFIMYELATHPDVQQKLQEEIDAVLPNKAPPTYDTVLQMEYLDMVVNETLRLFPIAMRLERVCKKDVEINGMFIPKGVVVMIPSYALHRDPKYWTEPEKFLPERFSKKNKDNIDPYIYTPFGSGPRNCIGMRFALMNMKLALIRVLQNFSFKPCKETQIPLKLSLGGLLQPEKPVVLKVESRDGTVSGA
Sequence of Hypoxia-inducible factor 1-alpha (Homo sapiens) (Q16665 whole entry, looked up): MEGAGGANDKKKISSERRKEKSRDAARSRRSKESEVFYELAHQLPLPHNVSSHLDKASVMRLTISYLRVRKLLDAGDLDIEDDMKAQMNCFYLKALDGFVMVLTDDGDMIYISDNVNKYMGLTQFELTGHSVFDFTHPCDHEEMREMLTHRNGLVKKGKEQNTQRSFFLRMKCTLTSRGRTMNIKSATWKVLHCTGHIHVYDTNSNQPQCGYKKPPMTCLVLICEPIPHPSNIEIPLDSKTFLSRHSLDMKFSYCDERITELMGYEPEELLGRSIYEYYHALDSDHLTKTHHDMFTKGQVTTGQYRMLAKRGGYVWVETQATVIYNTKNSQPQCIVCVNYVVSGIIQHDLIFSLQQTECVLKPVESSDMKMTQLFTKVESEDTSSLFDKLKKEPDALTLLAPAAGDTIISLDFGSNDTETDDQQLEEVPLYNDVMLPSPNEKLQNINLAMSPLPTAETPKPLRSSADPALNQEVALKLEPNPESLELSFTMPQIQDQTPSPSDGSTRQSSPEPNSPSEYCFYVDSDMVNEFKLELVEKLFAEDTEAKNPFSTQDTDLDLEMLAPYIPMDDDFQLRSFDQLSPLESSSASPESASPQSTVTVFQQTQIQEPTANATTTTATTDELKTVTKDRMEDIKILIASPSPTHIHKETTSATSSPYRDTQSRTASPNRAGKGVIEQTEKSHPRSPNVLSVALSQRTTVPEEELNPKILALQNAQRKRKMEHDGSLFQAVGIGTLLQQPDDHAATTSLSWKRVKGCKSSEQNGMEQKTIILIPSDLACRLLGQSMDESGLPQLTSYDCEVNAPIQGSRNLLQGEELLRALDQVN

CC1(C)C(=O)N(Br)C(=O)N1Br
inactive: CYP2C9 (gene 1559) | CYP2E1 (gene 1571) | CYP4A11 (gene 1579) | [1] | [2] | [3] | [4] | [5] | [6] | CYP3A5 (gene 1577) | [7] | [8] | [9] | [10] | [11] | [12] | [13] | [14] | [15] | [16]
